MARV entry inh: Marburg virus entry inhibition; 6.5% of 18,000 active; Potency, µM (titrated, usually from 49.2 µM), most hits filed as inhibitors; Marburg virus pseudotype entry/binding inhibition, cell-based
Lassa entry: blocks Lassa virus binding or cell entry | Potency, µM (series often up to 49.2 µM), hits mostly inhibitors | 4.1% of 18,000 active | Lassa virus pseudotyped entry inhibition, cell-based qHTS
Large screens that a line does not name were inactive; ! = not confirmed by another sample. A selection: hits, their analogues and other compounds. The true share with any hit is near 7.1%. Calls come from the whole dose curve; tested in HEK293 cells.

CCC1OC(=O)C[C@@H](O)[C@H](C)[C@@H](O[C@@H]2O[C@H](C)C[C@H](N(C)C)[C@H]2O)[C@@H](CC=O)C[C@@H](C)C(=O)/C=C/[C@]2(C)OC2C1C (some centres not stated)	MARV entry inh 8.91µM, Lassa entry 25.1µM
COC(=O)C1=C(C)N(Cc2ccccc2)C(=NCC2CC2)NC1c1ccc(Br)cc1 (configuration not stated)	none
Cc1cc(N)c2ccccc2[n+]1CCCCCCCCCC[n+]1c(C)cc(N)c2ccccc21	MARV entry inh inconclusive, Lassa entry 28.2µM
COC(=O)[C@@H]1CC[C@H](C)[C@@H](c2ccc(C)cc2)N1C(=O)c1ccc(C=NO[C@H](C)CN2CCCc3nc(C)c(C)cc32)cc1	MARV entry inh inconclusive
COc1cc([C@@H]2c3cc4c(cc3[C@@H](O[C@@H]3O[C@H]5CO[C@@H](C)O[C@@H]5[C@@H](O)[C@H]3O)[C@@H]3COC(=O)[C@@H]23)OCO4)cc(OC)c1O	MARV entry inh inconclusive, Lassa entry 2.82µM
C=C(C)C(O)C=Cc1ccc(Br)cc1 (configuration not stated)	MARV entry inh inconclusive
CC[C@@H](C(=O)[C@@H](C)[C@@H](O)[C@H](C)CCc1ccc(C)c(O)c1C(=O)O)C1O[C@](CC)(C2CC[C@](O)(CC)[C@H](C)O2)C[C@@H]1C (some centres not stated)	MARV entry inh inconclusive, Lassa entry 7.1µM
CO/N=C(\C(=O)N[C@@H]1C(=O)N2C(C(=O)O)=C(CSc3nnnn3C)CS[C@H]12)c1csc(N)n1	none
CC(C)=CCCC(C)=CCN1C(=O)[C@@]2(CC(C)=C[C@@H](COCc3ccccc3)O2)c2ccccc21	none
CCN1C(=O)NC(c2cccc(C(F)(F)F)c2)C(C(=O)OC)=C1C (configuration not stated)	none
CC(C)CCC[C@@H](C)[C@H]1CC(=O)C2=C3CC[C@H]4C[C@@H](O)CC[C@]4(C)[C@H]3CC[C@@]21C	none
O=C(Nc1ccc(C(=O)N2CCCCC2)cc1)c1ccccc1	none
C[C@H]1[C@H]2CC[C@H]3[C@@H]4CC=C5C[C@@H](N(C)C)CC[C@]5(C)[C@H]4CC[C@]23CN1C	MARV entry inh 3.16µM
CC(C)n1nc(-c2cc3cc(O)ccc3[nH]2)c2c(N)ncnc21	MARV entry inh 3.55µM, Lassa entry 3.98µM
Oc1ccc2c3c1O[C@H]1c4oc5ccccc5c4C[C@]4(O)[C@H](C2)N(CC2CC2)CC[C@@]314	MARV entry inh 28.2µM, Lassa entry 28.2µM
c1ccc(C(NCCNC(c2ccccc2)c2ccccc2)c2ccccc2)cc1	MARV entry inh 7.1µM, Lassa entry 13µM
CN1CCC(=C2c3ccccc3CCc3sccc32)CC1	MARV entry inh 11µM, Lassa entry 22µM!
O=C1N(Cc2ccc(F)cc2)c2ccccc2[C@@]12O[C@H](COc1ccccc1)CC1CCCC12 (some centres not stated)	none
Cc1ccc(C(=O)N(Cc2cc3cccc(C)c3nc2N(C)C)CC2CCCO2)cc1 (configuration not stated)	none
COc1cc2ncn(-c3cc(OCc4ccccc4S(C)(=O)=O)c(C#N)s3)c2cc1OC	MARV entry inh inconclusive
C[N+](C)(C)CCCCCC[N+](C)(C)C	none
CCC=CC[C@@]1(C(=O)OC)C=C[C@@H](C)[C@H](c2ccccc2Br)N1C(=O)C(F)(F)F	none
Cc1ccccc1-c1cnc(-c2ccncc2)nc1C1CCCN(Cc2ccccc2O)C1 (configuration not stated)	MARV entry inh inconclusive
O=C(c1ccc(Br)cc1)N1[C@H](COCc2ccccc2)C=CS1(=O)=O	none
CC=COC(=O)N[C@@H](c1ccccc1)[C@]1(C(=O)OC)CCCC1=O	MARV entry inh inconclusive
COc1ccc(CN2CCCC(c3nc(C)ncc3-c3ccc(F)cc3)C2)c(OC)c1OC (configuration not stated)	none
CC(=Nc1ccc(S(N)(=O)=O)cc1)c1c(O)[nH]c2ccccc12	none
CC1(C)CN(Cc2ccccc2)C(=O)[C@@H]1CC(=O)Nc1ccc(Br)cc1	none
CC(=O)Nc1cc(C(=O)N2CC3(C)CC2CC(C)(C)C3)cc2ncn(CCc3ccccn3)c12 (configuration not stated)	none
CC(=O)[C@@]12C3[C@@H](CCN3C(=O)N[C@H]1c1ccccc1)[C@H]2c1ccccc1 (some centres not stated)	none
COc1cc2c(cc1OC)[C@H](C)NCC2	none
CN1[C@@H](CC(=O)c2ccccc2)CCC[C@H]1C[C@H](O)c1ccccc1	MARV entry inh 28µM, Lassa entry inconclusive
CCN(CC)CCNC(=O)COc1ccc(Cl)cc1	none
C[C@@H]1O[C@@H](O[C@@H]2C=C3CC[C@@H]4[C@H](CC[C@]5(C)[C@@H](c6ccc(=O)oc6)CC[C@]45O)[C@@]3(C)CC2)[C@H](O)[C@H](O)[C@H]1O	MARV entry inh inconclusive, Lassa entry 1µM
CCOC(=O)C1=CC2(CC)CCCN3CCc4c(n1c1ccccc41)C32 (configuration not stated)	Lassa entry inconclusive
CN1CCN(c2cc3c(cc2F)c(=O)c(C(=O)O)cn3-c2ccc(F)cc2)CC1	none
CCN(CCCc1ccccc1)CCCc1ccccc1	MARV entry inh 8.91µM, Lassa entry inconclusive
O=C1[C@@H]2[C@@H](C(=O)N1CC(O)COCc1ccccc1)[C@H]1C=C[C@@H]2C1 (some centres not stated)	none
Fc1ccc(-c2ncn(C3CCNCC3)c2-c2ccnc(Oc3ccc(Oc4ccccc4)cc3)n2)cc1	MARV entry inh 8.88µM, Lassa entry inconclusive
CCCCCC(=O)N1C[C@H](n2cc(COC(=O)c3ccccc3)nn2)[C@@H](O)C[C@H]1c1ccc(OC)cc1	none

High-throughput results: PubChem BioAssay, National Center for Advancing Translational Sciences (NCATS)
